Only a selection was taken, and hits are over-represented in it overall.
RmlCD inh mix – RmlC/RmlD inhibition, mixture screen. RmlC/RmlD coupled enzyme inhibition, 384-well mixture HTS. inhibition, % at 5.5 µM. hit rate 0.39% among 110,000. AID 1532; in the data active = inhibition above about 30%, passing the limit was not always enough
HIV RNase H inh-1 – inhibitors of HIV-1 reverse transcriptase RNase H; P04585; RT-RNase H RNA/DNA duplex cleavage, fluorescence; inhibition, % at 10 µM; hit rate 1.9% among 65,000; in the data active = inhibition above about 50%
HIV RNase H inh-2 – confirmation of HIV-1 reverse transcriptase RNase H inhibitors | shares compounds with HIV RNase H inh-1 | Recombinant RT RNase H, fluorescent RNA/DNA duplex cleavage | inhibition, % at 10 µM | hit rate 39% among 1,000 | AID 651; in the data active = inhibition above about 48%
Numbers without * were called inactive; nt = no result shown.

SMILES	RmlCD inh mix	HIV RNase H inh-1	HIV RNase H inh-2
COCCCn1c(-c2ccco2)nc2ccccc2c1=O	5	-24	nt
Cc1ccc2nc(NC(=O)CSc3nc4c(c(=O)n3C)SC(C)C4)sc2c1 (stereo unspecified)	10	79*	42
Cc1cc(C)cc(NC(=O)C2CCCN(c3nccc(C)n3)C2)c1 (stereo unspecified)	8	-5	nt
CSCSC1=C(C#N)C(c2ccc(Cl)cc2)C(C(C)=O)=C(C)N1 (stereo unspecified)	7	61*	18
CC(C)C(c1nnnn1C(C)(C)C)N1CCN(c2cccc(Cl)c2)CC1 (stereo unspecified)	-10	1	nt
Oc1ccc(-c2nc(-c3ccc(O)c(O)c3)cs2)cc1	-1	100*	83*
S=C(c1ccc(-c2ccc(Cl)c(Cl)c2)o1)N1CCOCC1	8	66*	0
Cc1ccc(-n2c(SCC(=O)NCC3CCCO3)nnc2-c2ccoc2C)cc1 (stereo unspecified)	-19	84*	34
Cc1c(NC(=O)Cn2ccc([N+](=O)[O-])n2)c(=O)n(-c2ccccc2)n1C	-3	nt	nt
Cc1ccc(-c2nnn(CC(=O)N3CCCCC3)n2)c(-n2cnnn2)c1	5	82*	13
COc1ccccc1NC(=O)NCCN1C(=O)C2C3C=CC(C3)C2C1=O (stereo unspecified)	-12	-10	nt
CCN(CC)C(=O)Cn1cnc2sc(C(=O)Nc3cc(OC)c(OC)c(OC)c3)c(C)c2c1=O	16	nt	nt
CCCCC[C@H](O)/C=C/[C@H]1C=CC(=O)[C@@H]1C/C=C\CCCC(=O)O	57	77*	67*
O=C(O)c1cc(-c2ccccc2)nn1CC1CC(c2cccc([N+](=O)[O-])c2)=NO1 (stereo unspecified)	-5	nt	nt
COC1(OC)N=C(N)C2(C#N)C(c3cccc(Oc4ccccc4)c3)C12C#N (stereo unspecified)	11	-12	nt
O=S(=O)(NCCSc1ccccc1)c1cccs1	5	-53	nt
O=C(CCCCCn1c(=S)[nH]c2cc3c(cc2c1=O)OCO3)N1CCN(C(=O)c2ccco2)CC1	-10	10	nt
CCC(=O)N1c2ccc(C)cc2C2=NNC(=S)NC21O (stereo unspecified)	46	nt	nt
CCO[C@@H]1OC(C(=O)N2CCN(Cc3ccccc3)CC2)=C[C@H](c2coc3ccccc3c2=O)[C@H]1CCCO	7	nt	nt
CC(Oc1c(Cl)cccc1Cl)C1=NCCN1 (stereo unspecified)	-12	nt	nt
COc1cccc(-c2cc(C(=O)Nc3ccc(OC)c(OC)c3)no2)c1	-10	-3	nt
CNC(=O)c1cc2c(=O)n3cccc(C)c3nc2n1C	nt	-17	nt
CCNC(=S)NNC(=O)c1cc(-c2cc(C)ccc2C)nc2ccccc12	-22	nt	nt
O=C1[C@H]2CCCC[C@H]2C(=O)N1CCCCN1CCN(c2nsc3ccccc23)CC1	-15	nt	nt
CCC1Oc2ccc(C)cc2N(CC(=O)N(Cc2ccc(C)o2)C2CC(C)(C)NC(C)(C)C2)C1=O (stereo unspecified)	-5	nt	nt
SMILES	RmlCD inh mix	HIV RNase H inh-1	HIV RNase H inh-2
CC(C)c1nnc(NC(=O)c2c(O)c3cccc4c3n(c2=O)CC4)s1	nt	-21	nt
CCCn1nnc(NC(=O)c2cccc(OCc3ccccc3)c2)n1	5	nt	nt
CCCCNC(=O)c1ccc2nc(-c3ccco3)c(-c3ccco3)nc2c1	-2	92*	2
Cc1cc(C)nc(SCc2nc3nc(C)cc(C)n3c2Br)n1	13	nt	nt
Cc1ccc(/C=C/C2=Cc3c(sc(NC(=O)CSc4n[nH]c(N)n4)c3C#N)C(C)(C)C2)o1	22	96*	67*
CNC(=O)CC1C(=O)N(C)C(=S)N1NC(=O)c1ccc(Cl)cc1 (stereo unspecified)	48	nt	nt
O=Cc1ccc(O)c(O)c1	-12	nt	nt
CCC(Sc1nc(C)cc(C)n1)C(=O)O (stereo unspecified)	5	-9	nt
O=C(NC(=S)NCc1ccccc1)C1CCCCC1	9	nt	nt
O=C(O)/C=C/c1ccc(O)c(O)c1	12	74*	76*
CCc1ccc(N(C(=O)c2snc(C(N)=O)c2N)C(C(=O)NCCC(C)C)c2c[nH]c3ccccc23)cc1 (stereo unspecified)	-30	nt	nt
CCOC(=O)c1cc(-c2nnc(SCC(=O)Nc3ccc(F)cc3)o2)c(C)nc1C	-7	70*	2
CC(C)Cn1c2c(c(O)c(C(=O)Nc3ncccc3O)c1=O)CCCC2	6	8	nt
COc1ccc(NC(=O)c2cc(-c3ccc(OC)c(OC)c3)on2)cc1OC	nt	81*	32
OC(CSc1c(Cl)cccc1Cl)CN1CCN(c2ccc(F)cc2)CC1 (stereo unspecified)	-15	nt	nt
COc1ccc(Cn2nnnc2C(c2cccnc2)N2CCN(c3ccc(O)cc3)CC2)cc1 (stereo unspecified)	-6	80*	85*
C=CCn1c(Cc2cccs2)nnc1SCC(=O)Nc1cccc(OC)c1	30	73*	42
N#CC1=C(N)SC(N)=C(C#N)C1c1ccoc1	9	86*	44
CCC(C)(C(=O)NC1CCCCC1)N(Cc1ccco1)C(=O)Cc1cccs1 (stereo unspecified)	88	nt	nt
COc1cc(OC)c(C2CC(=O)N3CN(C)CSC3=C2C#N)cc1OC (stereo unspecified)	-11	76*	57*
CSc1nnc2c(n1)OC=Nc1ccccc1-2	-8	-11	nt
Nc1sc2c(c1C(=O)NC1CCS(=O)(=O)C1)CCCC2 (stereo unspecified)	-6	66*	26

High-throughput results from PubChem BioAssay.
